Measurements: PubChem BioAssay AID602289 (National Center for Advancing Translational Sciences (NCATS), 2012)
About 40 (2%) of roughly 2,400 compounds were called active. Another 1% or so got no clear call; they are omitted.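 How the source made its calls: active means inhibition at or above 60%; inconclusive means inhibition from 0% up to below 60%; inactive means no inhibition observed.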 The sample as a whole holds a higher share of actives than the screen did.

assay: qHTS Assay for Small Molecule Inhibitors of Mitochondrial Division or Activators of Mitochondrial Fusion: Hit Validation in Malachite Green Assay; conditions: purified GTPase, malachite green phosphate release, A650; stronger effect = higher value;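 on inhibition: plate controls were DMSO wells with GTPase for no effect and protein-free buffer wells for full effect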
Text: The budding yeast S. cerevisiae is a powerful system to study mitochondrial fusion. Unlike other organisms, yeast cells without functional mitochondrial DNA (mtDNA) can be propagated and studied as long as they maintain a mitochondrial compartment and are provided with a fermentable carbon source. When mitochondrial fusion is blocked in yeast, mitochondrial tubules rapidly fragment and division continues unopposed. Under conditions where fusion is compromised in mammalian cells, nearly identical changes in mitochondrial structure have been observed. Thus, these findings indicate that steady state mitochondrial structure in cells is a characteristic and specific indicator of fusion activity. Mounting evidence has pointed to a connection between mitochondrial dynamics and apoptosis in mammalian cells. These studies indicate that in mammalian cells mitochondrial dynamics are more integrated into cellular processes than in yeast cells and have evolved not only to distribute the organelle but also to aid in the regulation of cellular homeostasis. Mitochondrial fusion proteins attenuate apoptosis by inhibiting the release of cytochrome c from mitochondria, in part by controlling cristae structures. Thus, small molecules that inhibit mitochondrial fusion may promote apoptosis and potentially act as novel chemotherapeutics and stimulation of apoptosis has become an attractive target of anti-cancer therapies. To identify inhibitors of mitochondrial division, we exploit the growth phenotypes of mitochondrial fusion-defective mutants. The temperature sensitive fusion alleles, such as fzo1-1 and mgm1-5, cause mitochondrial membranes to fragment in cells under non-permissive conditions and cells lose mtDNA, and are unable to grow in the presence of non-fermentable carbon source glycerol. Inhibiting mitochondrial division rescues growth. The hits were tested by the assay provider in a malachite green assay. NIH Chemical Genomics Center [NCGC] NIH Molecular Libraries Probe Production Centers Network [MLPCN] MLPCN Grant: MH081279 Assay Submitter (PI): Jodi M. Nunnari
Malachite Green Reagent Malachite Green carbinol base- Aldrich 229105 Ammonium molybdate - Sigma A7302 For 100 mL Malachite Green reagent in 1N HCl 16 mL conc. HCL + 32 mL H20 = 48 mL 4N HCl 34 mg malachite green base into 40 mL 1N HCl (10 mL 4N HCl + 30 mL H20) 1 g ammonium molybdate in 15 mL 4N HCl Mix Solutions together. Bring up to […] with H2O. Filter using a 0.2 um tissue culture filter unit (has plastic bottle attached) store at 4 masculine C. (Avoid Glassware/Plastics washed in detergent. Mix solutions in 50 mL conical vials.) For 20 uL reaction volume 1.0 uL Test Drug or DMSO: Added first to each well […]: 25 mM Hepes/Pipes pH 7.0 (H/P) 2.0 uL: 50 mM MgCl2 (final 5mM) 2.32 uL: 1 M NaCl (with contributing protein salt, Final = 150mM) 13.4 uL per reaction. Can be mixed in larger volume (Mini Master Mix) 1.6 uL: Protein 7.5 uM or Protein Freezing Buffer. (Final = 0.6uM) After Protein Added to mini Master Mix, 15ul Total Master Mix added to each well with drug. 4 uL: 500 uM GTP (Final = 100uM), Dilute with 25 mM H/P, store on ice. 20 uL Total Volume Make Master Mix: (Calculate desired reactions and add a few for multi-channel pipetting volume). Multiply the number of desired reactions by 13.4 uL for total Mini Master volume. Multiply the number of desired reactions by 1.6 uL for total Protein volume. Mix, and keep on ice until added to wells. Add 15 uL of Master Mix to each reaction well, incubate with drug for 10 min. For Positive (No Drug) controls add 15 uL Master Mix to wells with only 1 uL DMSO. Make PFB (Protein Freezing Buffer) (no Protein) Master Mix. Multiply the number of desired reactions by 13.4 uL for total Mini Master volume. Multiply the number of desired reactions by 1.6 uL for total PFB volume. Mix, and keep on ice until added to wells Add 10 uL of PFBMaster Mix to each Phosphate Standards well, and 15 uL to each negative control well with DMSO. […]

| Compound | inhibition |
| --- | --- |
| Cc1cccc(C(=O)N(Cc2nc3ccccc3c(=O)[nH]2)C2CCCCC2)c1 | inactive |
| CC1=C(C)CC(C(=O)NNC(=O)c2csc3c2CCC(C(C)(C)C)C3)C(C(=O)O)C1 (stereo not drawn) | inactive |
| CCCCNC(=O)N1CCN(C(c2ccccc2)c2ccccc2)CC1 | inactive |
| N/C(=N\OC(=O)c1ccccc1Cl)c1ccc(Cl)cc1 | inactive |
| Cc1nc(NCc2ccccn2)c2c3c(sc2n1)CCCC3 | inactive |
| Cc1ccc(-c2nnc(NC(=O)c3ccco3)o2)c(C)c1 | 74.4% (active) |
| COc1ccc(-c2cc(C(=O)OC(C)C(=O)Nc3c(C)n(C)n(-c4ccccc4)c3=O)c3ccccc3n2)cc1 (stereo not drawn) | inactive |
| CCSc1nnc(NC(=O)c2ccccc2C)s1 | inactive |
| Cc1ccc2nnn(Cc3cccc(C(C)(C)C)c3O)c2c1 | inactive |
| Fc1cccc(CNc2ncnc3ccc(-c4ccc5c(c4)OCO5)cc23)c1 | inactive |
| Cc1ccc2c(nc3s/c(=C\c4ccc(-c5ccccc5C(=O)O)o4)c(=O)n32)c1C | 86.5% (active) |
| CCOC(=O)c1sc(NC(=O)c2ccncc2)c(C#N)c1C | 104% (active) |
| O=C(/C=C/c1ccco1)c1ccc(NC(=O)C23CC4CC(CC(C4)C2)C3)cc1 | 80.4% (active) |
| CC(C)n1c(O)c(N=NC(=O)C2COc3ccccc3O2)c2ccccc21 (stereo not drawn) | inactive |
| Cc1ccc(S(=O)(=O)NC23CC4CC(CC(C4)C2)C3)cc1 | inactive |
| Cc1c(Cl)c([N+](=O)[O-])nn1Cc1ccc(C(=O)Nc2ccc(Cl)cn2)o1 | inactive |
| O=C(CN1CCN(c2ccccn2)CC1)Nc1ccccc1 | inactive |
| COc1ccc(C(=O)Nc2nc(-c3cccs3)cs2)cc1 | inactive |
| COc1c(C)cc(Br)cc1C(=O)Nc1cccc(NC(=O)c2ccco2)c1 | inactive |
| CCC(C)c1ccc(N(CC(=O)NC(C)(C)C)C(=O)CNC(=O)c2cccs2)cc1 (stereo not drawn) | inactive |
| CC(=O)Nc1ccc(O)c(-c2nc3ccccc3s2)c1 | inactive |
| O=[N+]([O-])c1ccc(O)c(P(=O)(c2ccccc2)c2ccccc2)c1 | inactive |
| O=C(Nc1cccc(Br)c1)c1ccccc1-c1ccccc1 | inactive |
| COc1ccccc1NC(=O)N(Cc1ccccc1)c1ccccn1 | inactive |
| COc1ccc(OC)c(/C=C2\SC(N3CCCC(C)C3)=NC2=O)c1 (stereo not drawn) | 66.7% (active) |
| Cc1cc(C)nc(NC(=O)/C=C/c2ccccc2Cl)c1 | inactive |
| CCOC(=O)c1cccc(-c2c(-c3ccccc3)ncc3cc(OC)c(OC)cc23)c1 | inactive |

| Compound | inhibition |
| --- | --- |
| C/C(N)=C(/C#N)C(=O)COC(=O)C(c1ccccc1)c1ccccc1 | inactive |
| O=C1N=C(N2CCN(c3ccccc3)CC2)S/C1=C/c1cccs1 | inactive |
| CCOC(=O)c1sc(NC(=O)c2ccco2)c(C#N)c1C | inactive |
| O=C(Nc1cccc(-c2nnc(-c3ccccc3)o2)c1)c1ccc(Br)o1 | inactive |
| Oc1c(I)cc(Cl)c2cccnc12 | 66.8% (active) |
| O=C(NCc1ccc2c(c1)OCO2)c1ccc(-c2ccc(Cl)cc2)o1 | inactive |
| COc1cccc(C(=O)NC2CCN(C(=O)N3c4ccccc4Sc4ccccc43)CC2)c1 | inactive |
| CCCNC(=S)N1CCN(c2nc(C)nc3sc4c(c23)CCCC4)CC1 | inactive |
| Cc1ccccc1Nc1nc(N)nc(CSc2nc3ccccc3s2)n1 | inactive |
| CCOC(=O)c1sc(NC(=O)C2=COCCO2)c(C#N)c1C | 100% (active) |
| CCCCCn1c(SCCC(C)C)nc2c1c(=O)[nH]c(=O)n2C | 96.1% (active) |
| CC(C)c1nnc(NC(=O)C2c3ccccc3Oc3ccccc32)s1 | 93.8% (active) |
| CC(C)c1nc2sc3c(=O)[nH]c(=S)[nH]c3c2c2c1CCC2 | 104% (active) |
| C=C(C)Cn1c(N2CC(C)CC(C)C2)nc2c1c(=O)[nH]c(=O)n2C (stereo not drawn) | inactive |
| Cc1csc(NC(=O)C(C)Oc2ccc(Br)cc2)n1 (stereo not drawn) | inactive |
| CCOC(=O)c1c(NC(=O)COC(=O)Cn2cnc3ccccc32)sc2c1CCC(C)C2 (stereo not drawn) | inactive |
| O=C(NCc1ccc2c(c1)OCO2)c1ccc(CSCc2ccc(Cl)cc2)o1 | inactive |
| O=C(Nc1cc(-c2ccccc2)cs1)c1ccco1 | inactive |
| CNC(=O)c1ccsc1NC(=O)C1CCN(S(=O)(=O)c2ccc(Cl)s2)CC1 | inactive |
| O=c1c2ccccc2sn1-c1cc(S(=O)(=O)N2CCOCC2)ccc1N1CCCC1 | 103% (active) |
| COC(=O)c1c(NC(=O)c2ccc(C)o2)sc2c1CCCCC2 | inactive |
| CN(CCOc1ccccc1)CC(=O)Nc1ccc([N+](=O)[O-])cc1Cl | inactive |
| COc1ccc(C(=O)Nc2cc3c(cc2N2CCCCC2)n(C)c(=O)n3C)cc1OC | inactive |
| O=C(COc1ccccc1-c1ccccc1)NCc1cccc(Cl)c1 | inactive |
| O=c1[nH]c(C2CC2)nc2sc3c(c12)CCCC3 | inactive |
| O=C(Nc1ccc(N2CCOCC2)c(S(=O)(=O)Nc2ccccc2Cl)c1)c1ccccc1 | inactive |
